# Measurements: PubChem BioAssay
# The source made the active and inactive calls. Unless noted, how the calls were made is not given here.
# Assays:
# [1] = system: Wnt5a (protein binding on small-molecule microarray); test: small molecules binding Wnt5a protein – biophysical, small-molecule microarray, 635/667 nm fluorescence, primary screen (AID 1142); conditions: 635 nm fluorescence, higher = more signal;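 further: fluorescence read at 667 nm with signal to noise per printed feature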
# [2] = ATP-based viability of Huh7 replicon cells – cell-based, CellTiter-Glo luminescence, basal, 48 h, cytotoxicity control for HCV replication inhibitor project, primary screen (AID 1143); conditions: higher = more signal, called active from +8 up or from −8 down;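 further: Huh7 hepatoma cells carrying a hepatitis C replication reporter with no stimulus; test concentration not given here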
# [3] = Pseudomonas biofilm growth suppression – PAO1 strain, BacTiter-Glo luminescence, LB-PBS, primary screen (AID 1144); conditions: P. aeruginosa PAO1 biofilm, 12 h, higher = more signal
# [4] = basal CRE-LacZ reporter activity in PC12 – cell-based, unstimulated, primary screen (AID 1145); conditions: no forskolin, luminescence, 4.5 h, higher = more signal, called active from +8 up or from −8 down
# [5] = forskolin-driven CRE-LacZ activity in PC12 – cell-based, CRE-LacZ reporter, forskolin-stimulated, primary screen (AID 1146); conditions: luminescence, 4.5 h, higher = more signal, called active from +8 up or from −8 down;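 further: PC12 cells with 6xCRE LacZ reporter stimulated by forskolin 10 µM; beta-galactosidase reporter signal reflecting CREB driven transcription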
# [6] = molecular target: Streptavidin (Streptomyces avidinii) (UniProt P22629); test: compounds binding control protein streptavidin – biophysical, small-molecule microarray, 635/667 nm fluorescence, artefact control for SMM compound annotation, primary screen (AID 1147); conditions: higher = more signal;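 further: signal reflects streptavidin binding to arrayed compounds as a control protein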
# [7] = probe aInhba binding on compound microarray – biochemical, small-molecule microarray, 635/667 nm fluorescence, primary screen (AID 1148); conditions: higher = more signal;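 further: score merges 667nm spot fluorescence with signal-to-noise for antibody binding to printed compounds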
# [8] = molecular target: Torsin-1A (Homo sapiens) (UniProt O14656); test: TOR1A wild-type binding on microarray – cell lysate, small-molecule microarray, lysate, 635/667 nm, primary screen (AID 1149); conditions: COS7 hTOR1A-WT lysate, 635 nm fluorescence, higher = more signal
# [9] = molecular target: Torsin-1A (Homo sapiens) (UniProt O14656); test: torsin A mutant lysate binding on microarrays – cell lysate, small-molecule microarray, COS7 lysate, 635/667 nm fluorescence, primary screen (AID 1150); conditions: COS7 hTOR1A mutant lysate, 635 nm fluorescence, higher = more signal;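 further: score pools 667 nm emission and signal to noise measuring lysate protein binding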
# [10] = system: Sonic hedgehog protein (Shh); test: Sonic hedgehog microarray binding compounds – biochemical, small-molecule microarray, 635/667 nm fluorescence, primary screen (AID 1151); conditions: 635 nm fluorescence, higher = more signal;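 further: Shh protein binding to compounds spotted on small-molecule microarray slides; score combines spot fluorescence intensity with signal-to-noise across triplicate slides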
# [11] = optical density shifts of acrAB sulA E. coli – strain DRC41, OD650, 48 h, E. coli filamentation inducer project, primary screen (AID 1152); conditions: higher = more signal, called active from +8 up or from −8 down;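 further: E. coli MC1000 strain DRC41 lacking acrAB efflux pump and sulA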
# [12] = probe aLefty1 binding on compound microarray – biochemical, small-molecule microarray, 635/667 nm fluorescence, primary screen (AID 1153); conditions: higher = more signal;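 further: score merges spot fluorescence with signal-to-noise ratio from the scanned slide images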
# [13] = plasmodial surface anion channel blockers, osmotic lysis – cell-based, P. falciparum Indochina, OD700, 1 h, primary screen (AID 1154); conditions: P. falciparum Indochina infected RBC osmotic lysis, higher = more signal, called active from +8 up or from −8 down
# [14] = plasmodial surface anion channel blockers, osmotic lysis – cell-based, P. falciparum Indochina, OD700, 2 h, primary screen (AID 1155);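 further: lysis reports solute entry through the parasite surface anion channel PSAC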; conditions: P. falciparum Indochina infected erythrocytes, higher = more signal, called active from +8 up or from −8 down
# [15] = changes in parasitized red cell lysis, either direction – P. falciparum Indochina, OD700, 3 h, PSAC antagonist project, primary screen (AID 1156); conditions: P. falciparum-infected erythrocytes, osmotic lysis, higher = more signal, called active from +8 up or from −8 down
# [16] = plasmodial surface anion channel blockers, osmotic lysis – cell-based, P. falciparum Indochina, OD700, 18 h, primary screen (AID 1157); conditions: P. falciparum Indochina infected erythrocytes, osmotic lysis OD700, 18 h; higher = more signal, called active from +8 up or from −8 down
# [17] = S6 kinase pathway phospho-S6 level changes – cell-based, A549, cytoblot, luminescence, serum-stimulated, primary screen (AID 1158); conditions: 5 h, higher = more signal;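 further: serum-stimulated A549 lung adenocarcinoma cells; signal is phosphorylated S6 detected by cytoblot immunostaining with HRP secondary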
# [18] = molecular target: NADPH oxidase 2 (Homo sapiens) (UniProt P04839); test: compounds shifting NOX2 Amplex Red fluorescence – cell-based, HEK293-NOX2, PMA-stimulated, NOX inhibitor project, primary screen (AID 1159); conditions: 45 min, higher = more signal, called active from +8 up or from −8 down; further: test concentration not given here
# [19] = molecular target: NADPH oxidase 4 (Homo sapiens) (UniProt Q9NPH5); test: compounds shifting NOX4 Amplex Red fluorescence – cell-based, HEK293-NOX4, tetracycline-induced, NOX inhibitor project, primary screen (AID 1160); conditions: HEK293-NOX4, Amplex Red H2O2 fluorescence, 45 min; higher = more signal, called active from +8 up or from −8 down
# [20] = molecular target: NADPH oxidase 5 (Homo sapiens) (UniProt Q96PH1); test: compounds shifting NOX5 Amplex Red fluorescence – cell-based, HEK293-NOX5, NOX inhibitor project, primary screen (AID 1161); conditions: HEK293-NOX5, ionomycin, 45 min, higher = more signal
# Chain of NADPH oxidase 5 (Homo sapiens) (Q96PH1 whole entry, looked up): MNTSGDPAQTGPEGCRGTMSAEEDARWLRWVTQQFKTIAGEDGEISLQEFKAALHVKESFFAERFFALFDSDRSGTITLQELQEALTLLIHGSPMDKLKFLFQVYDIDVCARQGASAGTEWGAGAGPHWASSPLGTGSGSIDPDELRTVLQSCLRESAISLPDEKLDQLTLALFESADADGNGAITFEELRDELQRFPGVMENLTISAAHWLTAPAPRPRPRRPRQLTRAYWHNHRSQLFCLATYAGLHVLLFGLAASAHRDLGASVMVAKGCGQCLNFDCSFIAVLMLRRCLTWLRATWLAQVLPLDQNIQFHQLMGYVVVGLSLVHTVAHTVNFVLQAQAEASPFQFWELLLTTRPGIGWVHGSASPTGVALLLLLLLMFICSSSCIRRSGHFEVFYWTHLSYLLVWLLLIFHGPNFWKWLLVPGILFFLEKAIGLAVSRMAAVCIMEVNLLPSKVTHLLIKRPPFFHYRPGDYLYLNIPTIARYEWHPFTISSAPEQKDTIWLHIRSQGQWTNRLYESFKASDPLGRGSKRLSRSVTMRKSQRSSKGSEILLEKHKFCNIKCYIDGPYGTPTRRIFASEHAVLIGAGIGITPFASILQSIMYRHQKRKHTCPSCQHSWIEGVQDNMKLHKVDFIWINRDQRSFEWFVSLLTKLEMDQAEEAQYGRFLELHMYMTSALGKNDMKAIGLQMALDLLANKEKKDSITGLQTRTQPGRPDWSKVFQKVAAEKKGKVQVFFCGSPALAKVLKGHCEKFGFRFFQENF
# Chain of Torsin-1A (Homo sapiens) (O14656 whole entry, looked up): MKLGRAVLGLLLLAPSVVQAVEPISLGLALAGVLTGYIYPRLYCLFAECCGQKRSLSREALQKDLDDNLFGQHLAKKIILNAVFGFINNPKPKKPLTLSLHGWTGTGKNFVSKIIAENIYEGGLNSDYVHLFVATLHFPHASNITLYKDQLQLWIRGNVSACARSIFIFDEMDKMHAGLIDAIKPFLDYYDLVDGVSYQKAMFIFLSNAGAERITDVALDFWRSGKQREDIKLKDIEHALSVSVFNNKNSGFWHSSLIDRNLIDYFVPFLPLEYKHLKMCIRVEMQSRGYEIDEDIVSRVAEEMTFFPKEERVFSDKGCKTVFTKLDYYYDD
# Chain of NADPH oxidase 4 (Homo sapiens) (Q9NPH5 whole entry, looked up): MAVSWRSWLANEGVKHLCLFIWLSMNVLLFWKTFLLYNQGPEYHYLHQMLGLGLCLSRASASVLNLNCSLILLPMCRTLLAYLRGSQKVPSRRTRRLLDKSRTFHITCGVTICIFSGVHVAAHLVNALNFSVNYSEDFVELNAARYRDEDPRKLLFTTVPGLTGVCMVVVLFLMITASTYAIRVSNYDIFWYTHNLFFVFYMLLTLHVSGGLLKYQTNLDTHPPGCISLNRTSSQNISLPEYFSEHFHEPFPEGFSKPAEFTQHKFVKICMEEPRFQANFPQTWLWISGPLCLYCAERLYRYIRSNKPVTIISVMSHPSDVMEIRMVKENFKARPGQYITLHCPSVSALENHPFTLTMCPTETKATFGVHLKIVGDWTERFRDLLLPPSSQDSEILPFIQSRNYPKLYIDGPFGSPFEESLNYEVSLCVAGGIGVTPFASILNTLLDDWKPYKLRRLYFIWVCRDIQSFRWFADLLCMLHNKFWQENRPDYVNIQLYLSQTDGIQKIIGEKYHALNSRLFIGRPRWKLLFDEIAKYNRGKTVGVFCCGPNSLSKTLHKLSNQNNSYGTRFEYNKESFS
# Chain of NADPH oxidase 2 (Homo sapiens) (P04839 whole entry, looked up): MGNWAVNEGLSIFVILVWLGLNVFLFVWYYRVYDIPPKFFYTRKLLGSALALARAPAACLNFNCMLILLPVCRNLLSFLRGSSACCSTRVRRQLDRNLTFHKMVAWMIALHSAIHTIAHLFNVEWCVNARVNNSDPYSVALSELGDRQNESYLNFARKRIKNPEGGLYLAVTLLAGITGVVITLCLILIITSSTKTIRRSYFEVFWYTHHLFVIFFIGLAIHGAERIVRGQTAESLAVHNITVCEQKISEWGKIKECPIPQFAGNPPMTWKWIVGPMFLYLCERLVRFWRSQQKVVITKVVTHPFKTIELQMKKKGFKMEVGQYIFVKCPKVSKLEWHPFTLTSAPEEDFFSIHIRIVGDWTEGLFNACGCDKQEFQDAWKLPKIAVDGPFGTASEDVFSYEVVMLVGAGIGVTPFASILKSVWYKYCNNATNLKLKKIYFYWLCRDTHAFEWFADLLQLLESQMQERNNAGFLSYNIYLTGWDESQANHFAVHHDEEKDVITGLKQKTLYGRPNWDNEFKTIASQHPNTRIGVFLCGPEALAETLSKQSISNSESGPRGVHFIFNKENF
# Chain of Streptavidin (Streptomyces avidinii) (P22629 whole entry, looked up): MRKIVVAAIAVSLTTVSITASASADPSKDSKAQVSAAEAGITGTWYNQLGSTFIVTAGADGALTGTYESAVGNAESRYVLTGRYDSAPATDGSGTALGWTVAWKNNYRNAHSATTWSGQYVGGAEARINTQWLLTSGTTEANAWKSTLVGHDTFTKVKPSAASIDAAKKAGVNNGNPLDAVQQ
SMILES,composite z-score [1],z-score [2],z-score [3],z-score [4],z-score [5],composite z-score [6],composite z-score [7],composite z-score [8],composite z-score [9],composite z-score [10],z-score [11],composite z-score [12],z-score [13],z-score [14],z-score [15],z-score [16],z-score [17],z-score [18],z-score [19],z-score [20]
COc1cc2c(cc1OC)CN(C(=O)[C@@H]1[C@H]3C(=O)O[C@H](c4ccccc4)[C@H](c4ccccc4)N3[C@H](c3ccccc3OCCO)[C@@]13C(=O)Nc1ccc(C#CC4(O)CCCCCC4)cc13)CC2,0.0109,-2.91 (inactive),-0.0135 (inactive),-0.788 (inactive),-0.749 (inactive),0.445,-0.0523,0.825,0.827,0.791,2.01 (inactive),-0.2,3.46 (inactive),2.47 (inactive),1.26 (inactive),2.21 (inactive),0.454,1.73 (inactive),0.934 (inactive),2.25
CC(C)N1CC=CC23O[C@@H]4C=CCOC(=O)[C@@H]4[C@H]2C(=O)N(C(C)CO)[C@@H]3C1=O (stereo not given in full),-0.517,0.394 (inactive),0.995 (inactive),-0.619 (inactive),-0.544 (inactive),-0.23,-0.161,-1.33,-1.43,-0.753,-0.32 (inactive),0.233,0.287 (inactive),0.0397 (inactive),0.112 (inactive),0.111 (inactive),0.74,0.67 (inactive),0.266 (inactive),0.393
C=CC[C@]1(C(=O)N(C)C)N=C(c2ccc(OCCCO)cc2)O[C@H]1c1ccccc1N=[N+]=[N-],0.596,-2.58 (inactive),0.00404 (inactive),1.99 (inactive),-1.23 (inactive),1.61,-0.0136,0.73,0.696,-1.32,0.355 (inactive),0.313,30.8 (active),28.4 (active),2.88 (inactive),7.33 (inactive),-0.219,-1.06 (inactive),1.52 (inactive),0.668
COCCOC(=O)N1C(=O)[C@@]2(c3cc(C#Cc4ccc(OC)cc4)ccc31)[C@H](C(=O)N1CCCCCCC1)[C@H]1C(=O)O[C@H](c3ccccc3)[C@H](c3ccccc3)N1[C@@H]2c1ccc(O)cc1,0.164,-5.16 (inactive),-1.11 (inactive),-1.02 (inactive),-0.841 (inactive),0.123,0.696,0.536,0.864,1.47,0.785 (inactive),1.58,1.04 (inactive),-0.134 (inactive),-0.318 (inactive),-0.518 (inactive),1.27,-0.76 (inactive),-0.951 (inactive),-1.4
O=C1NCC(=O)N2[C@@H]1C[C@@H](C(=O)O)[C@H]2c1ccc(O)cc1,0.27,-0.286 (inactive),-0.611 (inactive),0.0084 (inactive),0.622 (inactive),0.237,0.0104,1.13,2.29,2.01,0.533 (inactive),0.138,2.73 (inactive),0.328 (inactive),-3.02 (inactive),-0.0173 (inactive),-0.174,-1.92 (inactive),-0.822 (inactive),-1.29
NC(=O)NCC#Cc1ccc2c(c1)[C@]1(C(=O)N2)[C@H](C(=O)O)[C@H]2C(=O)O[C@H](c3ccccc3)[C@H](c3ccccc3)N2[C@@H]1c1ccccc1OCCO,0.697,-1.95 (inactive),-1.26 (inactive),0.0384 (inactive),0.143 (inactive),1.1,0.374,0.712,0.651,1.41,3.32 (inactive),0.73,-1.21 (inactive),-1.81 (inactive),-3.99 (inactive),-2.67 (inactive),2.78,2.1 (inactive),0.786 (inactive),-0.188
COC(=O)[C@@]1(Cc2ccc(OC)cc2)[C@H]2c3cc(C(=O)N(C)C)n(CCc4c[nH]c5ccc(O)cc45)c3C[C@H]2CN1C(=O)c1ccccc1,0.292,-2.69 (inactive),0.255 (inactive),0.383 (inactive),-0.292 (inactive),1.65,0.765,0.0612,0.263,-0.428,-1.58 (inactive),0.825,4.25 (inactive),1.25 (inactive),0.396 (inactive),1.23 (inactive),0.092,0.689 (inactive),0.0624 (inactive),1.14
CC(C)C(O)C1C=CC2C(=O)N(C)C(=O)C2N1Nc1ccccc1 (stereo not given),0.361,1.03 (inactive),-1.04 (inactive),0.0535 (inactive),-0.0784 (inactive),0.53,0.85,0.378,0.597,-0.361,-0.532 (inactive),0.124,-0.162 (inactive),1.18 (inactive),0.448 (inactive),0.778 (inactive),-0.679,-1.43 (inactive),-3.72 (inactive),-2.93
C=CCN1C(=O)[C@@]2(O[C@@H](CCO)[C@H]([Si](C)(C)c3ccc(OC)cc3)[C@H]2C)c2cc(N3C(=O)c4ccccc4Oc4ccccc43)ccc21,0.485,-7.93 (inactive),-1.4 (inactive),18.4 (active),-3.87 (inactive),0.031,-0.102,-0.331,-0.0355,0.23,1.88 (inactive),-0.147,24.4 (active),8.39 (active),0.332 (inactive),2.07 (inactive),0.502,-0.946 (inactive),0.757 (inactive),-0.54
